Test systems include DU-145 prostate; K-562 leukemia; MALME-3M melanoma; MDA-MB-231 breast; RXF 393 renal; SF-268 CNS; SF-295 CNS; SF-539 CNS; M14 melanoma.
Common to all, as to test: NCI-60 one-dose screen, 48 h (100 = growth as untreated, 0 = no growth, -100 = all killed)
Details in all cases: 10 µM unless noted

This is part of a sample that, as a whole, favours compounds with a hit. Of some 83,000 tested, about 20% had one in any assay.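 For each line, cells grew in 96-well plates with the test compound present at a single concentration for 48 hours.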 Values without a mark were called inactive. Activity calls are given as the source filed them. The calls were made as follows: active = growth percent below 10; inactive = the rest.

Take `COc1cc(C(=O)N2CCN(C(=O)c3ccco3)CC2)c(N)cc1OCc1ccccc1`: the growth in the experiment on DU-145 prostate was 115%; in the experiment on K-562 leukemia, 85.3%; in the experiment with MALME-3M melanoma, 107%; in the experiment on MDA-MB-231 breast, 101%; with RXF 393 renal it was 89.9%; in the experiment with SF-268 CNS, 108%. In addition, the results for the growth in the experiment on SF-295 CNS, in the experiment with SF-539 CNS and in the experiment with M14 melanoma were 115%, 98.2% and 102%, respectively.
Regarding `O=C(CSc1nc(-c2ccc(Cl)cc2)cn1-c1ccc(Cl)cc1)c1ccc(Br)cc1`, the growth is 90.9% with DU-145 prostate; 86.4% with K-562 leukemia; 94% in the experiment with MALME-3M melanoma; 60.1% in the experiment on MDA-MB-231 breast; 67.9% in the experiment with RXF 393 renal; 78.1% in the experiment with SF-268 CNS. Moreover, the growth in the experiment on SF-295 CNS was 52.1%; with SF-539 CNS, 84.7%; in the experiment with M14 melanoma, 89.1%.
Regarding `CCOC(=O)c1cc(/C(=N\O)c2cc(OC)c(OC)c(OC)c2)n2cc(C)cc(C)c12`, the growth in the experiment with DU-145 prostate was 41.9%; in the experiment on K-562 leukemia it was 12.5%; with MALME-3M melanoma, 37.8%; in the experiment with MDA-MB-231 breast, 34.7%; in the experiment with RXF 393 renal, 36.1%; in the experiment with SF-268 CNS it was 38.7%. For the same compound, the growth with SF-295 CNS is 1.85% (active); in the experiment on SF-539 CNS, 15.8%; in the experiment on M14 melanoma, 10.5%.
`Nc1cccc2c1CN(C1CCC(=O)NC1=O)C2=O` (stereo not given): the growth in the experiment with DU-145 prostate is 107%; with K-562 leukemia it was 132%; with MALME-3M melanoma, 119%; with MDA-MB-231 breast, 107%; in the experiment on RXF 393 renal it was -17.4% (active); in the experiment with SF-268 CNS, 102%. Moreover, the growth in the experiment on SF-295 CNS was 116%; with SF-539 CNS, 94.7%; with M14 melanoma, 101%.
Turning to `O=C(O)c1ccc(-n2cc(CNc3ccc(C(F)(F)F)cc3)c(-c3ccccc3)n2)cc1`, the growth in the experiment with DU-145 prostate is 95.9%; with K-562 leukemia it was 80.6%; in the experiment on MALME-3M melanoma it was 91.3%; in the experiment on MDA-MB-231 breast, 102%; in the experiment on RXF 393 renal, 99.4%; with SF-268 CNS, 91.4%. Besides, the growth in the experiment on SF-295 CNS is 75%; in the experiment on SF-539 CNS, 99.9%; in the experiment on M14 melanoma it was 89%.
In the case of `Nc1ccccc1C#C/C=C\C#Cc1cccc(O)c1`, the growth was 73.1% in the experiment with DU-145 prostate; 30.9% with K-562 leukemia; 51.6% in the experiment on MALME-3M melanoma; 39.7% in the experiment on MDA-MB-231 breast; 59% with RXF 393 renal; 65.3% in the experiment on SF-268 CNS. The growth in the experiment on SF-295 CNS was 40.2%; in the experiment with SF-539 CNS, 42.9%; in the experiment with M14 melanoma it was 31.5%.
As to `COC(=O)CCCCCN=Cc1c(O)c(O)c(C(C)C)c2cc(C)c(-c3c(C)cc4c(C(C)C)c(O)c(O)c(C=NCCCCCC(=O)OC)c4c3O)c(O)c12`, the growth in the experiment with DU-145 prostate is 23%; in the experiment on K-562 leukemia it was 9.57% (active); with MALME-3M melanoma, 44.4%; in the experiment with MDA-MB-231 breast, 11.9%; in the experiment with RXF 393 renal, 29.2%; with SF-268 CNS, 25.6%. Besides, the results for the growth in the experiment with SF-295 CNS, with SF-539 CNS and in the experiment with M14 melanoma were 9.3% (active), 23.7% and 18.6%, respectively.
Regarding `CC(Br)C(O)c1cc2c(cc1Br)OCO2` (stereo not given), the growth was 109% with DU-145 prostate; 101% in the experiment on K-562 leukemia; 109% in the experiment with MALME-3M melanoma; 111% with MDA-MB-231 breast; 104% with RXF 393 renal; 104% in the experiment with SF-268 CNS. The growth in the experiment on SF-295 CNS is 110%; in the experiment with SF-539 CNS it was 105%; in the experiment on M14 melanoma, 96%.
Turning to `NC(=O)c1cccc(N2Cc3ccccc3OC3=C2C(=O)c2c(O)ccc(O)c2C3=O)c1`, the growth with DU-145 prostate was -96.4% (active); in the experiment on K-562 leukemia, -19.8% (active); in the experiment with MALME-3M melanoma, -82% (active); in the experiment on MDA-MB-231 breast, -81.9% (active); in the experiment with RXF 393 renal it was -73.1% (active); in the experiment with SF-268 CNS, -11.4% (active). Also, the results for the growth with SF-295 CNS, in the experiment on SF-539 CNS and in the experiment with M14 melanoma were 45.4%, -49.3% (active) and -81% (active), respectively.
With `Cc1ccc2nc(SCn3nnc4ccccc4c3=O)[nH]c2c1`, the growth with DU-145 prostate was 96.5%; with K-562 leukemia, 74.4%; with MALME-3M melanoma, 323%; with MDA-MB-231 breast, 97.9%; in the experiment with RXF 393 renal, 117%; with SF-268 CNS it was 111%. Further, the growth in the experiment on SF-295 CNS is 109%; with SF-539 CNS it was 86.4%; in the experiment with M14 melanoma it was 102%.
Take `Cc1c(C(=O)NCc2ccccc2)[n+](=O)c2cc(F)ccc2n1[O-]`: the growth in the experiment with DU-145 prostate was 99.8%; in the experiment on K-562 leukemia it was 214%; in the experiment with MALME-3M melanoma it was 114%; in the experiment on MDA-MB-231 breast, 111%; with RXF 393 renal, 33.1%; in the experiment on SF-268 CNS, 111%. The growth was 88.4% in the experiment with SF-295 CNS, 103% in the experiment with SF-539 CNS and 99.5% in the experiment with M14 melanoma.
As to `COc1ccc(/C(=N/O)c2cc(OC)c(OC)c(OC)c2)c(OC)c1N`, the growth in the experiment with DU-145 prostate was 39%; with K-562 leukemia, 14.7%; in the experiment on MALME-3M melanoma, 53.1%; in the experiment on MDA-MB-231 breast, 55.3%; in the experiment with RXF 393 renal, 23.2%; in the experiment with SF-268 CNS, 49.1%. Moreover, the growth in the experiment with SF-295 CNS is 6.4% (active); with SF-539 CNS it was 3.96% (active); in the experiment with M14 melanoma, 21%.
`C=C1C(=O)O[C@H]2[C@H]1CC/C(COC(=O)NCCc1ccc(OC)cc1)=C\CC[C@@]1(C)O[C@@H]21`: the growth in the experiment with DU-145 prostate is -12.2% (active); in the experiment with K-562 leukemia it was 2.33% (active); with MALME-3M melanoma, -8.71% (active); in the experiment on MDA-MB-231 breast, 1.63% (active); in the experiment on RXF 393 renal, -30.6% (active); with SF-268 CNS, 45.9%. Besides, the growth was 80.3% in the experiment on SF-295 CNS, 26.6% with SF-539 CNS and 25.1% with M14 melanoma.
For the compound `CC/C=C\C[C@H]1C/C=C2/C(=O)C(Cl)=C[C@@H]2C/C=C\CCCC(=O)O1`, the growth was -91% (active) with DU-145 prostate; -11.6% (active) in the experiment on K-562 leukemia; -42.6% (active) with MALME-3M melanoma; -13% (active) in the experiment on MDA-MB-231 breast; -90.1% (active) in the experiment with RXF 393 renal; -55.4% (active) with SF-268 CNS. Also, the figures for the growth in the experiment with SF-295 CNS, in the experiment with SF-539 CNS and in the experiment with M14 melanoma were -63% (active), -72.6% (active) and -47.1% (active), respectively.
Regarding `CCSc1nnc(Nc2ccc(C(C)C)cc2)s1`, the growth in the experiment with DU-145 prostate was 105%; in the experiment with K-562 leukemia, 51.8%; with MALME-3M melanoma it was 90.7%; in the experiment on MDA-MB-231 breast it was 92.5%; with RXF 393 renal, 28%; in the experiment with SF-268 CNS, 112%. For the same compound, the growth in the experiment on SF-295 CNS is 91.1%; in the experiment with SF-539 CNS, 90.4%; in the experiment on M14 melanoma it was 95.7%.

Values taken from PubChem BioAssay (NCI).
